Test results as given in PubChem BioAssay (EPA / NIEHS).
Some structures have more than one record in an assay (separate samples or runs), and their calls can disagree. Activity calls are given as the source filed them. Rule for the calls: active = hit-call score of the fitted dose curve at least 0.9, where 1 is the maximum; inactive = score below 0.9.

assay: APR_HepG2_MitoticArrest_24hr: Apredica 24-hour HepG2 Assay for Mitotic Arrest (AID 2282910); settings: high-content imaging, actives raise or lower the signal
Procedure: APR_HepG2_24hr is a cell-based, multiplexed-readout assay that uses HepG2, a human liver cell line, with measurements taken at 24 hours after chemical dosing in a 384-well plate.APR_HepG2_MitoticArrest_24hr is one of 10 assay component(s) measured or calculated from the APR_HepG2_24hr assay. It is designed to make measurements of cell phenotype, a form of morphology reporter, as detected with fluorescence intensity signals by HCS Fluorescent Imaging technology.Data from the assay component APR_HepG2_MitoticArrest_24hr was analyzed into 1 assay endpoint. This assay endpoint, APR_HepG2_MitoticArrest_24hr, was analyzed with bidirectional fitting relative to DMSO as the negative control and baseline of activity. Using a type of morphology reporter, measures of protein for gain or loss-of-signal activity can be used to understand the signaling at the pathway-level as they relate to the gene . Furthermore, this assay endpoint can be referred to as a primary readout, because this assay has produced multiple assay endpoints where this one serves a signaling function. To generalize the intended target to other relatable targets, this assay endpoint is annotated to the cell cycle intended target family, where the subfamily is arrest.
Cells were treated with dimethyl sulfoxide (DMSO) as a solvent control at a final concentration of 0.5% v/v or with compounds in DMSO with a resulting final DMSO concentration of 0.5% v/v. Compound treatment was done at concentrations of 0.39, 0.78, 1.56, 3.12, 6.24, 12.5, 25, 50, 100, and 200 uM in duplicate on each plate. Cells were treated with compounds for 1, 24, or 72 hr. Carbonyl […] m-chloro-phenylhydrazone (CCCP) and taxol were used as positive controls for mitochondrial function and cytoskeletal stability, respectively; DMSO served as the negative control for this experiment. Cells were fixed by the direct addition of 50 uL formaldehyde in Hank's Balanced Salt Solution (HBSS) to a final concentration of 3.7%. After incubation in the fixation medium for 30 min at room temperature (293-298 K), cells were rinsed twice with HBSS and treated with cell permeabilization buffer (16 uL of 0.5% Triton X-100) for 10 min at room temperature (293-298 K) before labeling. For mitochondrial membrane potential and mitochondrial measurements, pre-fixed cells were incubated with 50 uL of MitoTracker Red CMXRos (Invitrogen) at a concentration of 250 nM for 30 min before fixation. In the remaining cases, post-fixed cells were labeled by incubation with a multiplexed mixture of primary antibodies in HBSS for 60 min at room temperature (293-298 K) to detect immunoreactivity of c-Jun (1:500), phospho-histone H3 (1:100), phospho-histone H2A.x (1:200), p53 (1:400), alpha-tubulin (1:200) and Hoechst 33342 (2 ug/mL). Cells were labeled for multiplexed imaging on two separate plates: a) Hoechst 33342, MitoTracker Red, phospho-histone H3, and alpha-tubulin, and b) Hoechst 33342, phospho-histone H2A.x, and c-Jun. A final rinse with HBSS (50 uL) was performed before analysis. The primary and secondary antibodies for the proteins were phospho-histone H3 (rabbit anti-phospho-histone H3 and FITC-donkey anti-rabbit IgG), phospho-histone H2A.x (mouse anti-phospho-histone H2A.x and FITC-donkey anti-mouse IgG), c-Jun (rabbit anti-phospho-c-Jun and Cy3-donkey anti-rabbit IgG), p53 (sheep anti-p53 and Cy5-donkey anti-sheep IgG), alpha-tubulin (mouse anti-alpha-tubulin and Cy5-donkey anti-mouse IgG). These antibodies are available as the CellCiphr HepG2 assay kit (Millipore).Digital images of each well were captured using a Cellomics ArrayScan VTI (Thermo Scientific Cellomics) (0.8 NA objective, 0.63x optical coupler, and XF-93 filter set) at 20x magnification. The images were acquired using the autofocus feature of the ArrayScan instrument, which entails the following steps. First, the camera focuses on channel 1 (Hoechst 33342), where nuclei are identified. Second, a Z offset of 1 um is used for capturing mitochondria (MitoTracker Red). […]

Row | Structure (SMILES) | outcome | AC50
1 | CCC(=O)C(CC(C)N(C)C)(c1ccccc1)c1ccccc1 (centres undefined) | inactive | –
2 | CC(=O)[O][Hg][c]1ccccc1 | – | 3.06 µM (active)
3 | O=C(O)C(F)(F)C(F)(F)C(F)(F)C(F)(F)C(F)(F)C(F)(F)F | inactive | –
4 | Oc1cccc2cccnc12 | inactive | –
5 | O=c1[nH]c(=O)[nH]c(=O)[nH]1 | inactive | –
6 | COc1cc(-c2ccc(N)c(OC)c2)ccc1N | inactive | 28.8 µM (active)
7 | O=C(O)C(Cl)(Cl)Cl | inactive | –
8 | CC12CC1(C)C(=O)N(c1cc(Cl)cc(Cl)c1)C2=O (centres undefined) | inactive | –
9 | O=C(Nc1ccc2[nH]ccc2c1)c1cc2cc(F)ccc2n1Cc1cccc(F)c1 | – | 30.9 µM (active)
10 | C[C@@H]1C[C@@H]([C@H](O)CC2CC(=O)NC(=O)C2)C(=O)[C@@H](C)C1 | inactive | –
11 | O=C1C2(Cl)C3(Cl)C4(Cl)C(Cl)(Cl)C5(Cl)C3(Cl)C1(Cl)C5(Cl)C24Cl (centres undefined) | inactive | –
12 | NC(=O)O | – | 5.54 µM (active)
13 | Cn1sc(Cl)cc1=O | – | 110 µM (active)
14 | C[C@]12CCC(=O)C[C@@H]1CC[C@@H]1[C@@H]2CC[C@]2(C)[C@@H](O)CC[C@@H]12 | inactive | –
15 | CCN1CCC2(CC1)COc1cc3c(cc12)N(C(=O)c1ccc(-c2ccc(-c4nnc(C)o4)cc2C)cc1)CC3 | – | 13.2 µM (active)
16 | CN(C)N=O | inactive | –
17 | C=CC(=O)OCCCCCC(C)C | inactive | –
18 | CCC(C)(C)c1ccc(O)c(C(C)(C)CC)c1 | – | 32.3 µM (active)
19 | ClCC(Cl)CCl | inactive | –
20 | CCCCCCCCc1ccc(O)cc1 | – | 77.2 µM (active)
21 | CC(C)(OO)c1ccccc1 | – | 71.4 µM (active)
22 | ClC1(Cl)C2(Cl)C3(Cl)C4(Cl)C(Cl)(Cl)C5(Cl)C3(Cl)C1(Cl)C5(Cl)C24Cl (centres undefined) | inactive | –
23 | Cc1ccccc1N | inactive | –
24 | C=C(C)C(=O)[O][Sn]([CH2]CCC)([CH2]CCC)[CH2]CCC | – | 0.248 µM (active)
25 | CC(C)(c1ccccc1)c1ccc(O)c(C(C)(C)c2ccccc2)c1 | inactive | –
26 | CC(C)(C)CC(C)(C)c1ccc(O)cc1 | – | 49.6 µM (active)
27 | CC(C)(C)c1cc(O)ccc1O | inactive | –
28 | O=C(O)C(F)(F)C(F)(F)C(F)(F)C(F)(F)C(F)(F)C(F)(F)C(F)(F)C(F)(F)C(F)(F)C(F)(F)F | – | 60.9 µM (active)
